The results in this text go back to PubChem BioAssay (Tox21).

Where “and” joins values, the source holds several entries; their conditions need not be identical. Identical values can stand only once. Results filed as inconclusive are left out. Entries that show only a call come without a potency. The source holds several records for some structures; these can differ, active in one and inactive in another. Calls of active or inactive are those of the source. Calls follow the shape of the dose curve; as a rule, active = well fitted curve in the direction sought with a large enough effect in the repeat runs; inconclusive = weak or mixed curves; inactive = no such curve, though single readings can be large; an effect the other way counts as inactive or inconclusive.
Also: nearly all actives have a fitted effect of over 50% in size.
Potency is read from the fitted curve at half-maximal effect.

The nature of one assay: qHTS RealTime-Glo MT Cell Viability Assay in HepG2 cells - 16 hour (AID 1224885). The note with it: RealTime-Glo luminescence; series mostly up to 76.8 µM. The method, boiled down:
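qHTS, HepG2, 600 cells/well, RealTime-Glo (NanoLuc + prosubstrate) added with cells; 5 h preincubation; DMSO compound addition; 37 C; luminescence at 0/8/16/24/32/40 h.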
A general note: qHTS replaces the single test concentration by a dilution series.
For `[CH3][Hg][Cl]`, the Potency was 10.9 µM (active). Take `Nc1ccc([N+](=O)[O-])cc1Cl`: the Potency result is “inactive”. `O=C(CCl)C(Cl)Cl`: the Potency entry is “inactive”.

Turning to `CCCCN(CCCC)C(=S)[S-].CCCCN(CCCC)C(=S)[S-].[Zn+2]`, the Potency is 34.7 µM (active). Still for that read-out and setting: in the case of `CCOCCOC(C)=O` it was “inactive”; in that of `[Cl][Sn]([c]1ccccc1)([c]1ccccc1)[c]1ccccc1`, 2.93 µM (active); in that of `CCCCCCCCCCCCCCCC[N+](C)(C)C`, “inactive and 54.9 µM (active) and 23.9 µM (active)”. With `N#CSCSC#N`, the Potency was 56.2 µM (active) and 19.3 µM (active). On to `C[C@]12Cc3nonc3C[C@@H]1CC[C@@H]1[C@@H]2CC[C@@]2(C)[C@H]1CC[C@]2(C)O`, for which the Potency result is “inactive”. As to `ClC(Cl)=C(Cl)Cl`, the Potency entry is “inactive”. Consider `C[As+](C)(C)CC(=O)[O-]`, for which the Potency result was “inactive”. With `COP(N)(=S)OC`, the Potency entry is “inactive”. Still for that read-out and setting: in the case of `ClC1=C(Cl)[C@]2(Cl)[C@@H]3[C@@H](Cl)[C@@H](Cl)C[C@@H]3[C@@]1(Cl)C2(Cl)Cl` it was “inactive”; in that of `FC(Cl)(Cl)Cl`, “inactive”; in that of `Cl/C=C\CCl`, “inactive”.

Another assay in a line: qHTS RealTime-Glo MT Cell Viability Assay in HEK293 cells - 24 hour (AID 1224886). The note with it: RealTime-Glo luminescence; series mostly up to 76.8 µM. In short, it runs like this:
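Assay medium contained NanoLuc luciferase plus cell-permeant prosubstrate, added with HEK293 cells at 600 cells/well. After 5 h at 37 C/5% CO2 compounds were added; plates stayed at 37 C for 40 h with serial luminescence reads.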
In the case of `CCN(CC)C(=S)[S-].CCN(CC)C(=S)[S-].[Zn+2]`, the Potency is 4.86 µM (active). For the compound `CN(C)C(=S)[S-].CN(C)C(=S)[S-].[Cu+2]`, the Potency is 1.34 µM (active).

Regarding `Clc1ccc(COC(Cn2ccnc2)c2ccc(Cl)cc2Cl)cc1` (configuration not stated), the Potency was 18.2 µM (active) and 21.8 µM (active). `CCOP(=S)(OCC)SCCS(=O)(=O)CC`: the Potency entry was “inactive”. For `Cc1ccc(C(=O)Cl)cc1`, the Potency entry was “inactive”.

For the compound `CC(C)N1C(=O)N(c2ccccc2)CSC1=NC(C)(C)C`, the Potency is 19.5 µM (active).

As to `C=CC(=O)OCC(COC(=O)C=C)(COC(=O)C=C)COC(=O)C=C`, the Potency was 3.89 µM (active). For the compound `[CH3][Hg][Cl]`, the Potency was 4.89 µM (active).

Turning to `Nc1ccc([N+](=O)[O-])cc1Cl`, the Potency result was “inactive”. Take `O=C(CCl)C(Cl)Cl`: the Potency was 17.5 µM (active). `CCCCCCCCCCCCCCCC[N+](C)(C)C`: the Potency was 9.42 µM (active) and 21.9 µM (active) and 9.52 µM (active). Take `N#CSCSC#N`: the Potency was 12.6 µM (active) and 19.3 µM (active).

Turning to `C[C@]12Cc3nonc3C[C@@H]1CC[C@@H]1[C@@H]2CC[C@@]2(C)[C@H]1CC[C@]2(C)O`, the Potency is 19 µM (active).

On to `ClC(Cl)=C(Cl)Cl`, for which the Potency result is “inactive”.

For the compound `COP(N)(=S)OC`, the Potency result was “inactive”.

As for `ClC1=C(Cl)[C@]2(Cl)[C@@H]3[C@@H](Cl)[C@@H](Cl)C[C@@H]3[C@@]1(Cl)C2(Cl)Cl`, the Potency result was “inactive”.

As for `Cl/C=C\CCl`, the Potency result is “inactive”.
